Measurements from PubChem BioAssay (Tox21).
Calls of active or inactive are those of the source. The call rests on the fitted dose curve; in most records, active means well fitted curve in the direction sought with a large enough effect in the repeat runs; inconclusive means weak or mixed curves; inactive means flat fitted curve, though single readings scatter.

Key:
[1] = qHTS assay to test for compound auto fluorescence at 535 nm (green) in HEK293 cells (AID 720680)
[2] = qHTS assay to test for compound auto fluorescence at 460 nm (blue) in HEK293 cell free culture (AID 720681)
Outline: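 Test compounds were pinned into cell-free culture medium (DMEM with 10% FBS) and fluorescence was read directly at Ex/Em 405/460 nm. Signals were expressed as fluorescence equivalents of triamterene, with DMSO vehicle as control.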

[3] = qHTS assay to test for compound auto fluorescence at 535 nm (green) in HEK293 cell free culture (AID 720682)
Outline: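 No cells present: wells hold DMEM supplemented with 10% FBS, into which compound or vehicle is pinned. Green emission is then recorded (485 nm excitation, 535 nm emission) and scaled to fluorescein.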

[4] = qHTS assay to test for compound auto fluorescence at 590 nm (red) in HEK293 cell free culture (AID 720683)
Outline: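 Tox21 10K library compounds were pinned into cell-free DMEM with 10% FBS and fluorescence was read at excitation 540 nm. Activity is expressed as Rose Bengal sodium equivalency.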

[5] = qHTS assay to test for compound auto fluorescence at 590 nm (red) in HepG2 cell free culture (AID 720684)
Outline: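 Red fluorescence (540 nm excitation, 590 nm emission) was measured after compound transfer into cell-free MEM supplemented with 10% FBS. Values are equivalencies against Rose Bengal sodium.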

[6] = qHTS assay to test for compound auto fluorescence at 460 nm (blue) in HepG2 cell free culture (AID 720685)
Outline: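 Compound (23 nL) or DMSO pinned into cell-free MEM with 10% FBS; blue fluorescence read at 405/460 nm excitation/emission, expressed as auto-fluorescence equivalency to triamterene.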

[7] = qHTS assay to test for compound auto fluorescence at 535 nm (green) in HepG2 cell free culture (AID 720686)
[8] = qHTS assay to test for compound auto fluorescence at 460 nm (blue) in HepG2 cells (AID 720687)
Outline: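 Cells (2,000/well in MEM with 10% FBS) attached overnight at 37 C, then were exposed to compound or DMSO for 1 hr at 37 C, 5% CO2. Fluorescence read at Ex/Em 405/460 nm, expressed as triamterene-equivalent signal.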
On the % scale 0 is the no-effect control and ±100 the full control effect.

CC1CCC(C(C)(C)S)C(=O)C1 (stereo not drawn)
inactive: outcome [1] | outcome [2] | outcome [3] | outcome [4] | outcome [5] | outcome [6] | outcome [7] | outcome [8]

C[CH2][Ge]([Cl])([CH2]C)[CH2]C
inactive: outcome [1] | outcome [2] | outcome [3] | outcome [4] | outcome [5] | outcome [6] | outcome [7] | outcome [8]

O=c1cc(O)c(Cl)c[nH]1
inactive: outcome [1] | outcome [2] | outcome [3] | outcome [4] | outcome [5] | outcome [6] | outcome [7]

CCCCCCCCOC(C)=O
inactive: outcome [1] | outcome [2] | outcome [3] | outcome [4] | outcome [5] | outcome [6] | outcome [7]

Cn1c(=O)c2c(ncn2CC2OCCO2)n(C)c1=O
inactive: outcome [1] | outcome [2] | outcome [3] | outcome [4] | outcome [5] | outcome [6] | outcome [7] | outcome [8]

Cc1cccc(C(=O)O)c1[N+](=O)[O-]
inactive: outcome [1] | outcome [2] | outcome [3] | outcome [4] | outcome [5] | outcome [6] | outcome [7] | outcome [8]

CCC(O)C(C)(C)C (stereo not drawn)
inactive: outcome [1] | outcome [2] | outcome [3] | outcome [4] | outcome [5] | outcome [6] | outcome [7] | outcome [8]

COCC(=O)Nc1c(I)c(C(=O)NCC(O)CO)c(I)c(C(=O)N(C)CC(O)CO)c1I (stereo not drawn)
inactive: fluorescence, % of fluorescein [1] -0.025% [at 18.6 µM] | fluorescence, % of fluorescent control [2] -0.0015% [at 18.6 µM] | activity change [3] 0.0796% [at 18.6 µM] | fluorescence, % of fluorescent control [4] 0.0121% [at 18.6 µM] | fluorescence, % of Rose Bengal [5] 0.0461% [at 18.6 µM] | fluorescence, % of fluorescent control [6] -0.109% [at 18.6 µM] | fluorescence, % of fluorescein control [7] -0.084% [at 18.6 µM] | fluorescence, % of fluorescent control [8] -0.143% [at 18.6 µM]

CCOC(=O)CC(CC(=O)OCC)(OC(C)=O)C(=O)OCC
inactive: outcome [1] | outcome [2] | outcome [3] | outcome [4] | outcome [5] | outcome [6] | outcome [7] | outcome [8]

O=C(Oc1ccccc1C(=O)O)c1ccccc1O
inactive: outcome [1] | outcome [2] | outcome [3] | outcome [4] | outcome [5] | outcome [6] | outcome [7] | outcome [8]

CCCCCCCCCCCCOC(C)=O
inactive: outcome [1] | outcome [2] | outcome [3] | outcome [4] | outcome [5] | outcome [6] | outcome [7] | outcome [8]

Nc1cc(C(=O)O)ccc1Cl
inactive: outcome [1] | outcome [2] | outcome [3] | outcome [4] | outcome [5] | outcome [6] | outcome [7] | outcome [8]

CCOC(=O)C(C)(C)C
inactive: outcome [1] | outcome [2] | outcome [3] | outcome [4] | outcome [5] | outcome [6] | outcome [7] | outcome [8]

CCOC(=O)CCc1ccccc1
inactive: outcome [1] | outcome [2] | outcome [3] | outcome [4] | outcome [5] | outcome [6] | outcome [7] | outcome [8]

CC(C)SCc1ccco1
inactive: outcome [1] | outcome [2] | outcome [3] | outcome [4] | outcome [5] | outcome [6] | outcome [7] | outcome [8]

CCC1Nc2cc(Cl)c(S(N)(=O)=O)cc2S(=O)(=O)N1 (stereo not drawn)
inactive: outcome [1] | outcome [2] | outcome [3] | outcome [4] | outcome [5] | outcome [6] | outcome [7]

COC(=O)CCC(=O)O
inactive: outcome [1] | outcome [2] | outcome [3] | outcome [4] | outcome [5] | outcome [6] | outcome [7] | outcome [8]

CCC(C)(CCC(C)C)C(=O)[O-].CCC(C)(CCC(C)C)C(=O)[O-].[Zn+2] (stereo not drawn)
inactive: outcome [1] | outcome [2] | outcome [3] | outcome [4] | outcome [5] | outcome [6] | outcome [7] | outcome [8]

Cc1c(C(C)C)c(=O)n(-c2ccccc2)n1C
inactive: outcome [1] | outcome [2] | outcome [3] | outcome [4] | outcome [5] | outcome [6] | outcome [7] | outcome [8]

O=C(CN1CCN(Cc2ccc3c(c2)OCO3)CC1)N1c2ccccc2Sc2ccccc21
inactive: outcome [1] | outcome [2] | outcome [3] | outcome [4] | outcome [5] | outcome [6] | outcome [7] | outcome [8]

CCS(=O)(=O)CCn1c([N+](=O)[O-])cnc1C
inactive: fluorescence, % of fluorescein [1] 0.101% [at 18.6 µM] | fluorescence, % of fluorescent control [2] 0.0677% [at 18.6 µM] | activity change [3] 0.0328% [at 18.6 µM] | fluorescence, % of fluorescent control [4] -0.106% [at 18.6 µM] | fluorescence, % of Rose Bengal [5] 0.0121% [at 18.6 µM] | fluorescence, % of fluorescent control [6] 0.0838% [at 18.6 µM] | fluorescence, % of fluorescein control [7] -0.0978% [at 18.6 µM] | fluorescence, % of fluorescent control [8] 0.0125% [at 18.6 µM]

O=C1NC2NC(=O)NC2N1 (stereo not drawn)
inactive: outcome [1] | outcome [2] | outcome [3] | outcome [4] | outcome [5] | outcome [6] | outcome [7] | outcome [8]

O=CO
inactive: fluorescence, % of fluorescein [1] -0.109% [at 9.17 µM] | fluorescence, % of fluorescent control [2] -0.189% [at 9.17 µM] | activity change [3] -0.0948% [at 9.17 µM] | fluorescence, % of fluorescent control [4] -0.0633% [at 9.17 µM] | fluorescence, % of Rose Bengal [5] 0.0285% [at 9.17 µM] | fluorescence, % of fluorescent control [6] -0.136% [at 9.17 µM] | fluorescence, % of fluorescein control [7] -0.0013% [at 9.17 µM]

CC(=O)OC(C)(C)Cc1ccccc1
inactive: outcome [1] | outcome [2] | outcome [3] | outcome [4] | outcome [5] | outcome [6] | outcome [7] | outcome [8]

NS(=O)(=O)c1ccccc1OC(F)(F)F
inactive: outcome [1] | outcome [2] | outcome [3] | outcome [4] | outcome [5] | outcome [6] | outcome [7] | outcome [8]

CCCC(C)CC (stereo not drawn)
inactive: outcome [1] | outcome [2] | outcome [3] | outcome [4] | outcome [5] | outcome [6] | outcome [7]
